Data: PubChem BioAssay AID504466 (National Center for Advancing Translational Sciences (NCATS), 2011)
Among all 330,000 compounds or so, about 4,200 (1.3%) were called active. Inconclusive results (about 6%) are left out. Shown is part of a subset that was picked to be rich in actives. Unmarked numbers belong to inactive results. The call rests on the fitted dose curve; in most records, active means well fitted activation curve with a large enough effect; inconclusive means small, poorly fitted or top-dose-only effect; inactive means no such curve, though single readings can be large or run the other way.
Potency means the concentration at half of the fitted maximal effect.

Assay: qHTS screen for small molecules that induce genotoxicity in human embryonic kidney (HEK293T) cells expressing luciferase-tagged ELG1; further: nearly all actives have a fitted effect of over 60% in size; on activity change, positive = activation: % of control where 0% means no effect
Details: HEK293T ELG1-luciferase reporter, luminescence, 16 h; series mostly up to 46 µM; activity change, positive = activation: at the top concentration
Procedure, shortened: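 Genotoxic stress is detected as increased luminescence from luciferase-tagged ELG1 in HEK293T cells, measured with ONE-Glo after a 16 hr treatment at 37 °C.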
In the case of `COc1ccccc1N1CCN(C(=O)CSc2ncnc3c2cnn3-c2ccc(C)c(C)c2)CC1`, the “activity change, positive = activation” value is reported as 0.292%. In the case of `CCCc1cc(=O)[nH]c(SCC(=O)Nc2ccc(C(=O)Nc3ccccc3OC)cc2)n1`, the “activity change, positive = activation” value is reported as -2.48%. With `Cc1cccnc1CC(C)NC(=O)c1cc(COc2cncc(Cl)c2)on1` (centres undefined) the “activity change, positive = activation” value was 0.0531%. For `COc1ccc(CCNC(=O)COC(=O)c2ncc(Cl)c(Cl)c2Cl)cc1OC`, the “activity change, positive = activation” value was 1.91%. With `Cc1cccc(NC(=O)Nc2ccc(OCc3ccccc3)cc2)n1` the “activity change, positive = activation” value was 4.5%. In the case of `Oc1c(Br)cccc1/C=N/Nc1c(F)c(F)c(F)c(F)c1F`, the “activity change, positive = activation” value is reported as -4.64%. With `CCOC(=O)C1CCN(C(=O)CN2C(=O)NC(C)(c3ccc4cc(OC)ccc4c3)C2=O)CC1` (centres undefined) the “activity change, positive = activation” value was -5.31%. In the case of `C=CCNC(=O)c1csc(-c2ccccc2)n1`, the “activity change, positive = activation” value is reported as 3.59%. For `C1=C(CCNc2ncnc3c2cnn3-c2ccccc2)CCCC1`, the Potency was 2.31 µM (active). For `COc1ccccc1CNC(=O)c1ccc(Cl)c(S(=O)(=O)N2CCCC2)c1`, the “activity change, positive = activation” value was -0.595%. In the case of `O=C(Nc1ccccc1C(F)(F)F)c1cc(-c2ccc(O)cc2)on1`, the “activity change, positive = activation” value is reported as 13.9%. In the case of `Cc1ccc(NC(=O)c2cc(-c3ccccc3O)n[nH]2)cc1C`, the “activity change, positive = activation” value is reported as 8.24%. For `Cc1ccc(S(=O)(=O)NCCC(=O)Nc2ccc(C)c(Cl)c2)cc1C`, the “activity change, positive = activation” value was -1.62%. For `C[C@@H]1CN([C@H](C)CO)C(=O)c2cc(NC(=O)NC3CCCCC3)ccc2O[C@H]1CN(C)S(C)(=O)=O`, the “activity change, positive = activation” value was -0.246%. With `O=C(c1ccc(N2CCOCC2)c([N+](=O)[O-])c1)N1CCN(c2ccccc2F)CC1` the “activity change, positive = activation” value was -9.33%. For `CCOc1ccc(NC(=O)c2ccc(NC(=O)COC(=O)c3ccc(NC(=O)CC#N)cc3)cc2)cc1`, the Potency was 5.17 µM (active). In the case of `C[C@H](CO)N1C[C@H](C)[C@@H](CN(C)C(=O)Nc2ccc3c(c2)OCO3)Oc2c(cccc2N(C)C)C1=O`, the “activity change, positive = activation” value is reported as 3.83%. In the case of `Cn1c(N)c(C(=O)COC(=O)c2cccc(S(=O)(=O)N3CCOCC3)c2)c(=O)n(C)c1=O`, the “activity change, positive = activation” value is reported as 1.81%. With `O=C(CN1C(=O)NC2(CCCCCC2)C1=O)Nc1ccc([N+](=O)[O-])cc1` the “activity change, positive = activation” value was -6.89%. In the case of `COc1cc2ccccc2cc1C(=O)Nc1ccc(N2CCOCC2)cc1`, the “activity change, positive = activation” value is reported as 16.1%. For `CCn1c(SCC(=O)Nc2ccc3c(c2)OCCO3)nnc1C(C)C`, the “activity change, positive = activation” value was 0.0765%. In the case of `CC1(C)CC[C@@]2(C(=O)O)C(C1)C1=CCC3[C@@]4(C)CC[C@H](O)C(C)(C)C4CC[C@@]3(C)[C@]1(C)C[C@H]2O` (some centres undefined), the “activity change, positive = activation” value is reported as -0.0114%. In the case of `O=C(CSc1nnc2ccccn12)c1ccccc1`, the Potency is reported as 11.6 µM (active). In the case of `CCN(CC)c1ccc(/C=N/NC(=O)CNC(=O)c2cccs2)cc1`, the “activity change, positive = activation” value is reported as 4.59%. In the case of `Cc1ccc(C)c(NC(=O)COC(=O)c2nn(C)c(=O)c3ccccc23)c1`, the “activity change, positive = activation” value is reported as -0.628%. For `O=C(Nc1nc(-c2cccnc2)cs1)c1ccccc1F`, the Potency was 18.3 µM (active). In the case of `Nc1ccc(S(=O)(=O)Nc2nccc(/C=C/c3ccc(Br)s3)n2)cc1`, the “activity change, positive = activation” value is reported as 2.69%. In the case of `COc1cc(OC)cc(C(=O)N[C@H](C(=O)NNC(=O)c2ccc(Br)cc2)C(C)C)c1`, the “activity change, positive = activation” value is reported as -3.65%. With `Cc1cccc(C)c1-n1c(C)cc(/C=C2\C(=O)NN(c3ccccc3)C2=O)c1C` the “activity change, positive = activation” value was 5.82%. For `COC(=O)c1ccc(/C=C/c2c(-c3ccc(OC)cc3)sc3ccccc23)cc1`, the “activity change, positive = activation” value was 0.743%. For `CC(C)C(=O)Nc1cccc(C(=O)Nc2ccc3c(c2)OCO3)c1`, the Potency was 6.51 µM (active). In the case of `COc1ccc(N=Cc2c(O)[nH]c3ccccc23)cc1OC`, the Potency is reported as 14.6 µM (active). For `CCn1c(SCC(=O)Nc2ccc3c(c2)OCCO3)nnc1-c1ccncc1`, the “activity change, positive = activation” value was 1.65%. With `CC1CCN(c2oc(-c3ccccc3F)nc2C#N)CC1` the Potency was 16.4 µM (active). In the case of `Cc1cc(S(=O)(=O)N2CCOCC2)ccc1OCC(=O)N1CCOCC1`, the “activity change, positive = activation” value is reported as -0.859%. For `O=C(CSc1nc2ccccc2c(=O)n1-c1ccccc1F)N1CCOCC1`, the “activity change, positive = activation” value was 8.89%. With `O=C1c2cccc3c([N+](=O)[O-])ccc(c23)C(=O)N1CC1CCCO1` (centres undefined) the Potency was 20.6 µM (active). For `CSCCC1NC(=O)N(CC(=O)Nc2cccc(S(=O)(=O)N3CCCCCC3)c2)C1=O` (centres undefined), the “activity change, positive = activation” value was -6.21%. For `COc1ccc(Br)cc1CN(C)C(=O)C1CC(=O)N(C2CCCC2)C1` (centres undefined), the “activity change, positive = activation” value was -1.91%. With `COc1ccc(S(=O)(=O)N(C)C)cc1NC(=O)CSc1ncccn1` the “activity change, positive = activation” value was 2.94%. With `Cc1ccc(NC(=O)C2CCC(C(C)(C)C)CC2)cc1S(=O)(=O)N1CCOCC1` (centres undefined) the “activity change, positive = activation” value was -11%. For `CC(C)(C)OC(=O)NNc1c2ccccc2nc2ccccc12`, the “activity change, positive = activation” value was -4.89%. In the case of `O=C(CSc1nccn1-c1cccc(F)c1)NC1CCCC1`, the “activity change, positive = activation” value is reported as -1.66%. In the case of `COc1cc(N=Cc2c(O)[nH]c3ccccc23)cc(OC)c1OC`, the “activity change, positive = activation” value is reported as 0.123%. With `CC(C)NC(=O)Nc1cccc2c1O[C@@H](CN(C)S(=O)(=O)c1ccc(F)cc1)[C@@H](C)CN([C@H](C)CO)C2=O` the “activity change, positive = activation” value was 8.21%. In the case of `CC(=NCc1ccco1)c1c(C(F)(F)F)[nH]n(-c2nc3ccccc3s2)c1=O`, the Potency is reported as 2.59 µM (active). In the case of `Cc1ccc(C)c(N2CCN(C(=O)CCc3nc(-c4cccc(C(F)(F)F)c4)no3)CC2)c1`, the “activity change, positive = activation” value is reported as 11.2%. In the case of `Oc1ccccc1-c1cc(-c2ccc(Cl)cc2)n[nH]1`, the Potency is reported as 2.31 µM (active). For `COc1cc(C(=O)OCc2cc(=O)n3ccsc3n2)ccc1OC(C)C`, the “activity change, positive = activation” value was 7.03%.
